Our source for the inhibition values is PubChem BioAssay AID624167 (Sanford-Burnham Center for Chemical Genomics, 2012).

This assay is described as follows: inhibition of PEG-3 promoter-driven reporter – cell-based, HeLa, luciferase, CREF/GAPDH counter-screen panel, dose response (AID 624167). Particulars: CREF/GAPDH counter-screens; run 1, dose range 1, at 100 µM (top of the series). (In general: Counterscreens check selectivity or assay interference.)
In general, inhibition refers to the drop in the measured response relative to a control, in per cent. Low readings indicate a response near the control, high ones a response far below the control. In turn, `CCC(C)Cn1c(O)cc2nn(-c3nc4ccccc4s3)c(=O)c-2c1C` (configuration not stated) gave an inhibition of 99.6%.

For `CN1OC[C@@H]2CN(S(=O)(=O)c3cccc(C(F)(F)F)c3)[C@H](c3ccc(-c4cc5ccccc5o4)cc3)C[C@@H]21`, the inhibition was 70.1%.

Compound `Cc1ccc(OCC(=O)c2cc(C)n(Cc3ccco3)c2C)c([N+](=O)[O-])n1` returned an inhibition of 70.8%.

The compound `CN(O)C(=S)c1ccccc1` gave an inhibition of 3.97%.

On to `CCC(=O)NC(c1ccc(C)cc1)c1ccc2cccnc2c1O` (configuration not stated), for which the inhibition stood at 36.2%.

In turn, `O=c1c2ccccc2sc2nc(CCl)nn12` had an inhibition of 100%.

`COc1ccc(NC(=O)c2cc(-c3ccccn3)nc3ccccc23)cc1S(=O)(=O)N(C)C` showed an inhibition of 48.4%.

On to `C(=N\Nc1ccc2ccccc2n1)/c1ccc2c(c1)OCCO2`, for which the inhibition came out at 99.5%.

`CC(=O)c1ccc(-c2cnc3c(NC=O)cc(-c4ccccc4Oc4ccccc4)cn23)cc1` gave an inhibition of 39.3%.

The compound `CN(C)CC1CCC/C(=C\c2ccc(OC(=O)c3ccc(Cl)cc3)cc2)C1=O` (configuration not stated) displayed an inhibition of 76%.

Consider `CC1=NOC(=O)/C1=C\c1ccc(-c2ccccc2Br)o1`, for which the inhibition was determined as 94.2%.

The compound `O=C(Nc1ccccc1C(=O)Nc1nnc(C(F)(F)F)s1)c1ccccc1` had an inhibition of 60.8%.

`CCCn1nc(C(=O)Nc2nc(-c3ccccn3)cs2)c2ccccc2c1=O` displayed an inhibition of 13.9%.

For the compound `COc1ccc2c(c1)c(=Cc1ccc(N(C)C)cc1)c1cc(-c3ccccc3)[n+](C)n12`, the inhibition was determined as 99.5%.

`O=C(NNC(=O)c1cccnc1SCc1cccc([N+](=O)[O-])c1)c1ccccn1` yielded an inhibition of 6.38%.

`Cc1cc(Br)ccc1NC(=O)CNC(=O)Cn1ncc(Cl)c(Cl)c1=O` showed an inhibition of 98.5%.

Consider `O=[N+]([O-])c1ccc(S(=O)(=O)c2ccccc2)nc1`, for which the inhibition stood at 100%.
